The text below walks through data of PubChem BioAssay (NCI).

Compounds without any hit were thinned out: in the full panel of roughly 79,000, 15% have a hit. The source made the active and inactive calls. No stated cut-off is given here; in the data, active means growth inhibition above about 70%; inactive means the rest.

One test can be described thus: NCI Yeast Anticancer Drug Screen. Data for the sgs1 mgt1 strain (AID 161).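 Further: 0% = growth of cultures given vehicle only.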 The conditions noted are these: S. cerevisiae sgs1 mgt1 strain, at 50.0 µM, active compounds read high. In a few lines: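 Inhibition of yeast growth, normalised to vehicle-treated controls, is reported for a strain bearing genetic alterations in DNA damage repair.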
For the molecule `CCN(CC)Cc1cc(N=Nc2c(O)ccc3c(N=Nc4ccc(O)c(CN(CC)CC)c4)c(O)ccc23)ccc1O`, the growth inhibition was 94.3% (active).

Consider `CC(C)(C)c1ccc(OC(=O)Nc2ccc(Cl)cc2[N+](=O)[O-])c(Br)c1`, for which the growth inhibition was 68.5% (inactive).

On to `CCC(CCCN(CC)CCc1ccccc1)OC(=O)c1cc(OC)c(OC)c(OC)c1` (centres undefined), for which the growth inhibition is 37.8% (inactive).

Take `CCN1/C(=C\c2cc[n+](CC)c3ccccc23)C=Cc2ccccc21`: the growth inhibition was 32.4% (inactive).

For `CC1=C(C(=O)Nc2ccccc2C)C(c2ccc(Cl)c(Cl)c2)C(C(=O)Nc2ccccc2C)=C(C)N1`, the growth inhibition was 79.4% (active).

In the case of `Clc1ccc2nc3c(c(N4CCOCC4)c2c1)CCCC3`, the growth inhibition was 99.2% (active).

With `N#Cc1cc2cccn2c2c1cnn2-c1ccccc1`, the growth inhibition is -1.5% (inactive).

On to `COc1cccc(C2c3cc4c(cc3OC(Nc3ccccc3)C2C)OCO4)c1O` (centres undefined), for which the growth inhibition is 94.8% (active).

As to `Nc1nc(-c2ccccc2)c(-c2ccccc2)c(-c2nc(N)nc(-c3ccccc3)c2-c2ccccc2)n1`, the growth inhibition was -16.9% (inactive).

`CCOC(C)c1ccccc1` (centres undefined): the growth inhibition is 30.8% (inactive).

Consider `O=C1OC(CCCl)(c2ccccc2)CC1CN1CCOCC1` (centres undefined), for which the growth inhibition is 59% (inactive).

In the case of `OC(Cc1ccccc1)(c1ccccc1)C(O)(Cc1ccccc1)c1ccccc1` (centres undefined), the growth inhibition was 78.4% (active).

Regarding `COc1ccc(N=N/N=c2\sc3cc(OC)ccc3n2C)cc1`, the growth inhibition was 11.9% (inactive).

Regarding `CCCCCC(CO)C(O)(C(F)(F)F)C(F)(F)F` (centres undefined), the growth inhibition was 65.4% (inactive).

`CC1=C(C(=O)Nc2ccccc2)C(c2ccccc2F)C(C(=O)Nc2ccccc2)=C(C)N1`: the growth inhibition is 31.3% (inactive).

For `CCOCCC(=O)NNc1ccccc1`, the growth inhibition was 42.2% (inactive).

For `CCOC(=O)C(Br)C(Br)c1cccc([N+](=O)[O-])c1` (centres undefined), the growth inhibition is 99.7% (active).

Take `Cc1ccc(-c2c(C#N)c(-c3ccccc3)n(NS(=O)(=O)c3ccc(C)cc3)c(=O)c2C#N)cc1`: the growth inhibition was 81% (active).

Take `CNC(=O)N1N[C@H](c2ccccc2)[C@@H]1c1ccccc1`: the growth inhibition was 47.4% (inactive).

Consider `CCCCCCCCCN(CCCCCCCCC)CC(O)c1cc2c(c3ccccc13)CCCC2` (centres undefined), for which the growth inhibition was 99% (active).

For `O=C(O)C(c1ccc(Cl)cc1)c1ccc(Cl)cc1`, the growth inhibition was 91.9% (active).

Regarding `O=C1c2ccc3ccccc3c2CN2C(=O)CCC12` (centres undefined), the growth inhibition was 21.7% (inactive).

On to `CCCCCCCCCCCCCCCCNc1ccn(C2CC(OP(=O)(O)OCC3OC(n4cc(CC)c(=O)[nH]c4=O)CC3O)C(CO)O2)c(=O)n1` (centres undefined), for which the growth inhibition is 58% (inactive).

For the molecule `Cc1cc(Cl)c(O)c(-c2cc(-c3cccc([N+](=O)[O-])c3)c3c(N)[nH]c(=S)nc3n2)c1`, the growth inhibition is 20.3% (inactive).

A further test can be described thus: NCI Yeast Anticancer Drug Screen. Data for the cln2 rad14 strain (AID 165).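 Further: 0% = growth equal to vehicle treated cultures.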 Particulars: S. cerevisiae cln2 rad14 strain, at 5.0 µM (retest, dose inferred, filed as 0.5), active compounds read high. The gist of the method:
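Growth of compound-exposed yeast (cln2 rad14 genotype) measured and expressed as inhibition relative to vehicle.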
Take `CCC1(c2ccc(N3C(=O)c4ccccc4C3=O)cc2)CCC(=O)NC1=O` (centres undefined): the growth inhibition is -17% (inactive).

Turning to `CN(C)c1c([N+](=O)[O-])cc(N2C(=O)C=CC2=O)cc1[N+](=O)[O-]`, the growth inhibition is 50% (inactive).

Regarding `CCOC1(OCC)Oc2c(Cl)c(Cl)c(Cl)c(Cl)c2OC1(OCC)OCC`, the growth inhibition is 16% (inactive).

Turning to `CC(=O)NC1=C(Oc2ccccc2)C(=O)c2ccccc2C1=O`, the growth inhibition was 89% (active).

Take `CC1SC(=S)N(c2ccc(Cl)cc2)C1=O` (centres undefined): the growth inhibition was 3% (inactive).

For the molecule `CC(NNC(=S)N1CC2CCC(CC2)C1)c1cc2ccccc2cn1` (centres undefined), the growth inhibition was 72% (active).

`CCCCCCCCCCCCCC(=O)N1CCOCC1`: the growth inhibition is -1% (inactive).

For `COC(O)C(=O)c1c2c(cc3c1CC1(Cc4cc5c(cc4C1)CCC5)C3)CCC2` (centres undefined), the growth inhibition is 99% (active).

With `CCC(=O)OCC(=O)c1ccc(-c2ccccc2)cc1`, the growth inhibition was 33% (inactive).

Consider `CN(Cc1cnc2nc(N)nc(N)c2n1)c1ccc(C(=O)NC(CCC(=O)O)C(=O)O)cc1` (centres undefined), for which the growth inhibition is 0% (inactive).

Take `COc1ccc(C(=O)Nc2ccc(O)c(=O)cc2)cc1`: the growth inhibition is 14% (inactive).

`c1cc[c]([Sn]([NH]c2ncnc3[nH]cnc23)([NH]c2ncnc3[nH]cnc23)[c]2ccccc2)cc1`: the growth inhibition was -2% (inactive).

On to `CCCCCCCCCCCC1C(C#N)C(=O)NC(=O)C1C#N` (centres undefined), for which the growth inhibition was 73% (active).

On to `c1ccc(CSc2nnc3c4ccccc4c4ccccc4c3n2)cc1`, for which the growth inhibition was -21% (inactive).

With `Cc1ccc(-n2cc(-c3ccc(Cl)cc3)c3c(N)ncnc32)cc1`, the growth inhibition was -3% (inactive).

For the molecule `C[C@]12CCC3[C@@H](CC[C@@H]4c5nonc5CC[C@]34C)C1CCC(=O)N2` (some centres undefined), the growth inhibition was 7% (inactive).

Consider `CCN(CC)Cc1cc(N=Nc2c(O)ccc3c(N=Nc4ccc(O)c(CN(CC)CC)c4)c(O)ccc23)ccc1O`, for which the growth inhibition was -7% (inactive).

Regarding `CC(C)(C)c1ccc(OC(=O)Nc2ccc(Cl)cc2[N+](=O)[O-])c(Br)c1`, the growth inhibition was 3% (inactive).

On to `CCC(CCCN(CC)CCc1ccccc1)OC(=O)c1cc(OC)c(OC)c(OC)c1` (centres undefined), for which the growth inhibition was 2% (inactive).

Take `CCN1/C(=C\c2cc[n+](CC)c3ccccc23)C=Cc2ccccc21`: the growth inhibition was -8% (inactive).

For `CC1=C(C(=O)Nc2ccccc2C)C(c2ccc(Cl)c(Cl)c2)C(C(=O)Nc2ccccc2C)=C(C)N1`, the growth inhibition is 8% (inactive).

Regarding `Clc1ccc2nc3c(c(N4CCOCC4)c2c1)CCCC3`, the growth inhibition was 80% (active).

For `N#Cc1cc2cccn2c2c1cnn2-c1ccccc1`, the growth inhibition was 3% (inactive).

`COc1cccc(C2c3cc4c(cc3OC(Nc3ccccc3)C2C)OCO4)c1O` (centres undefined): the growth inhibition was 4% (inactive).

On to `Nc1nc(-c2ccccc2)c(-c2ccccc2)c(-c2nc(N)nc(-c3ccccc3)c2-c2ccccc2)n1`, for which the growth inhibition was 21% (inactive).

`CCOC(C)c1ccccc1` (centres undefined): the growth inhibition is 10% (inactive).

As for `O=C1OC(CCCl)(c2ccccc2)CC1CN1CCOCC1` (centres undefined), the growth inhibition was 15% (inactive).

Turning to `OC(Cc1ccccc1)(c1ccccc1)C(O)(Cc1ccccc1)c1ccccc1` (centres undefined), the growth inhibition was 13% (inactive).

Consider `COc1ccc(N=N/N=c2\sc3cc(OC)ccc3n2C)cc1`, for which the growth inhibition was -2% (inactive).

In the case of `CCCCCC(CO)C(O)(C(F)(F)F)C(F)(F)F` (centres undefined), the growth inhibition was 3% (inactive).

As for `CC1=C(C(=O)Nc2ccccc2)C(c2ccccc2F)C(C(=O)Nc2ccccc2)=C(C)N1`, the growth inhibition is 0% (inactive).

Consider `CCOCCC(=O)NNc1ccccc1`, for which the growth inhibition was 5% (inactive).

With `CCOC(=O)C(Br)C(Br)c1cccc([N+](=O)[O-])c1` (centres undefined), the growth inhibition was 92% (active).

For `Cc1ccc(-c2c(C#N)c(-c3ccccc3)n(NS(=O)(=O)c3ccc(C)cc3)c(=O)c2C#N)cc1`, the growth inhibition is 52% (inactive).

Consider `CNC(=O)N1N[C@H](c2ccccc2)[C@@H]1c1ccccc1`, for which the growth inhibition is 20% (inactive).

Take `CCCCCCCCCN(CCCCCCCCC)CC(O)c1cc2c(c3ccccc13)CCCC2` (centres undefined): the growth inhibition was 7% (inactive).

As to `O=C(O)C(c1ccc(Cl)cc1)c1ccc(Cl)cc1`, the growth inhibition was 6% (inactive).

As for `O=C1c2ccc3ccccc3c2CN2C(=O)CCC12` (centres undefined), the growth inhibition was 7% (inactive).

Take `CCCCCCCCCCCCCCCCNc1ccn(C2CC(OP(=O)(O)OCC3OC(n4cc(CC)c(=O)[nH]c4=O)CC3O)C(CO)O2)c(=O)n1` (centres undefined): the growth inhibition is 7% (inactive).

On to `Cc1cc(Cl)c(O)c(-c2cc(-c3cccc([N+](=O)[O-])c3)c3c(N)[nH]c(=S)nc3n2)c1`, for which the growth inhibition is 12% (inactive).
